Assay results published in PubChem BioAssay (NCATS).
Unmarked numbers belong to inactive results. Records with an inconclusive call do not appear. Calls of active or inactive are those of the source. Unless noted, the call rests on the fitted dose curve; in most records, active means well fitted curve in the direction sought with a large enough effect; inconclusive means small, poorly fitted or top-dose-only effect, or another doubt; inactive means no such curve, though single readings can be large; an effect the other way counts as inactive or inconclusive.

Legend:
[1] = test system: Zika virus NS2B-NS3 protease (linked construct); test: Primary screen NINDS Rhodamine qHTS for Zika virus inhibitors (AID 1347160)
Procedure, shortened: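 Percent inhibition, normalized to uninhibited and enzyme-free controls, is fitted to a 4-parameter Hill equation. Fluorescence change comes from a 15-min cleavage of 1.5 microM bis-peptide Rhodamine110 substrate by 25 nM linked NS2B-NS3 at room temperature.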

[2] = OV-KATE Cancer Cell Toxicity qHTS against the NCATS CANVASS Library (AID 1347345)
Procedure, shortened: (§1)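 Viability was assessed by adding CellTiter-Glo reagent to treated cultures and reading luminescence after 15min at room temperature. Treatment lasted 72 h at 37 degrees C/5% CO2, using an 11-point series on 1000 cells/well.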

[3] = OV-SAHO Cancer Cell Toxicity qHTS against the NCATS CANVASS Library (AID 1347348)
Procedure, shortened: as §1

[4] = SW1088 Cancer Cell Toxicity qHTS against the NCATS CANVASS Library (AID 1347350)
Procedure, shortened: as §1

[5] = U-118MG Cancer Cell Toxicity qHTS against the NCATS CANVASS Library (AID 1347351)
Procedure, shortened: as §1

[6] = COV-362 Cancer Cell Toxicity qHTS against the NCATS CANVASS Library (AID 1347352)
Procedure, shortened: (§2)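 Luminescent ATP read-out (CellTiter-Glo, 15min at room temperature) measures survival after cells face an 11-point compound series for 72 hours at 37 degrees C/5% CO2.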

[7] = A2780 Cisplatin Sensitive Ovarian Cancer Cell Toxicity qHTS against the NCATS CANVASS Library (AID 1347353)
Procedure, shortened: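 Luminescent ATP content (ATPLite, 10 min at room temperature) served as the read-out after cells had been exposed to compounds for 72 hours at 37 °C. Dosing followed an 11-point concentration series.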

[8] = UWB1.289-WTBRCA1 Cancer Cell Toxicity qHTS against the NCATS CANVASS Library (AID 1347354)
Procedure, shortened: as §2

[9] = HEK-293 Cancer Cell Toxicity qHTS against the NCATS CANVASS Library (AID 1347355)
Procedure, shortened: as §2

[10] = HEK293 18hr Apoptosis Induction qHTS against the NCATS CANVASS Library (AID 1347357)
Procedure, shortened: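 Luminescent caspase-3/7 signal is measured in HEK293 cells exposed for 18 hours to an 11-point concentration series; doxorubicin serves as the plate control.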

[11] = HPAF-II 12hr Apoptosis Induction qHTS against the NCATS CANVASS Library (AID 1347358)
Procedure, shortened: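 500 HPAF-II cells/well; cmpds 11-pt; 12 hr, 37 degrees C/5% CO2; Caspase-Glo 3/7 added, 15 min RT dark; luminescence read. Doxorubicin titration as control.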

[12] = HEK293 24hr Apoptosis Induction qHTS against the NCATS CANVASS Library (AID 1347359)
Procedure, shortened: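 HEK293 cells (500/well, DMEM + 10% FBS) were exposed to compounds in an 11-point series for 24 hours at 37 degrees C, then caspase-3/7 activity was read by Caspase-Glo DEVD luciferase luminescence after 15 min.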

[13] = HEK293 12hr Apoptosis Induction qHTS against the NCATS CANVASS Library (AID 1347361)
Procedure, shortened: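 Apoptosis in HEK293 was scored as caspase-3/7 luminescence following 12 h treatment with a compound concentration series in qHTS format.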

[14] = test system: NAD(P)H diaphorase (Clostridium kluyveri); test: Diaphorse counterscreen qHTS: Assay Interference Panel against the NCATS CANVASS Library (AID 1347362)
Procedure, shortened: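 Clostridium kluyveri diaphorase in PBS with 0.01% Tween-20 was preincubated 15 min at room temperature in the dark with compounds (11-point series). Resorufin fluorescence (ex 525/20, em 598/25) was read 5 min after adding resazurin/NADH.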

[15] = biological target: Luciferin 4-monooxygenase (Photinus pyralis) (UniProt P08659); test: Firefly luciferase counterscreen qHTS: Assay Interference Panel against the NCATS CANVASS Library (AID 1347363)
Luciferin 4-monooxygenase (Photinus pyralis), sequence (P08659 whole entry, looked up): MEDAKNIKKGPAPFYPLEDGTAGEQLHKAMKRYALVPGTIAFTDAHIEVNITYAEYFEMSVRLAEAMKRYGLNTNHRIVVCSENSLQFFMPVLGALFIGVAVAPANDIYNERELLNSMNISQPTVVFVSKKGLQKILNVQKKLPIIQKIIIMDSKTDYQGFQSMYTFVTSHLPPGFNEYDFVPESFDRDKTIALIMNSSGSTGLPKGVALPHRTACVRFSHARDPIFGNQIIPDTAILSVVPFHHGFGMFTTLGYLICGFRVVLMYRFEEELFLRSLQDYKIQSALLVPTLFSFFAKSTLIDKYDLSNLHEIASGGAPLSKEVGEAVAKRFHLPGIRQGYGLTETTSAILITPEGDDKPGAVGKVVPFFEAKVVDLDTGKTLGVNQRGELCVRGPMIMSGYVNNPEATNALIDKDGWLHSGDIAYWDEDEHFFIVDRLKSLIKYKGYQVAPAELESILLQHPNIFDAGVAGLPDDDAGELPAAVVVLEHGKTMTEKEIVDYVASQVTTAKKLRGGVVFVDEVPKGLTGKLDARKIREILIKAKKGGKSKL
Procedure, shortened: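 Purified P. pyralis luciferase was added to compounds (11-point series) preincubated 15 min at room temperature with substrate containing 0.013 mM D-luciferin and 0.013 mM ATP; luminescence was read after 5 min.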

[16] = SDT Cancer Cell Toxicity qHTS against the NCATS CANVASS Library (AID 1347365)
Procedure, shortened: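 qHTS, SDT dog glioma line, 500 cells/well; cpds 11 pts; 72 hr, 37C, 5% CO2; CellTiterGlo ATP luminescence.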

[17] = KB-3-1 Cancer Cell Toxicity qHTS against the NCATS CANVASS Library (AID 1347366)
Procedure, shortened: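 Seed KB-3-1 cells at 500/well in DMEM with 10% FBS, add compounds, incubate 72 hr at 37C and 5% CO2, then add CellTiter-Glo and read luminescence after 10 minutes.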

[18] = G06 Cancer Cell Toxicity qHTS against the NCATS CANVASS Library (AID 1347368)
Procedure, shortened: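 Dog G06 glioma line, 500 cells/well; cpds pin-transferred, 11-pt; 72 hr, 37C/5% CO2; CellTiterGlo luminescence (ATP) endpoint.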

[19] = MCF7 Cancer Cell Toxicity qHTS against the NCATS CANVASS Library (AID 1347369)
Procedure, shortened: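 Cytotoxicity is measured by ATP content: MCF7 cells at 500 per well receive an 11-point compound series and, after 72 hr at 37C, are lysed with CellTiterGlo for luminescence.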

[20] = qHTS for ATAD5 Antagonist screened against the NCATS CANVASS Library (AID 1347370)
Procedure, shortened: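 HEK293T cells with stably integrated ATAD5-luciferase reporter, 2000/well, 5 h attachment; compounds plus 10 µM 5-fluorouridine, 16 h at 37 °C. Luciferase luminescence read, with CellTiter-Fluor viability read first.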

[21] = biological target: Nuclear receptor subfamily 1 group I member 3 (Homo sapiens) (UniProt Q14994); test: qHTS for Constitutive Androstane Receptor (CAR) Antagonist screened against the NCATS CANVASS Library (AID 1347372)
Nuclear receptor subfamily 1 group I member 3 (Homo sapiens), sequence (Q14994 whole entry, looked up): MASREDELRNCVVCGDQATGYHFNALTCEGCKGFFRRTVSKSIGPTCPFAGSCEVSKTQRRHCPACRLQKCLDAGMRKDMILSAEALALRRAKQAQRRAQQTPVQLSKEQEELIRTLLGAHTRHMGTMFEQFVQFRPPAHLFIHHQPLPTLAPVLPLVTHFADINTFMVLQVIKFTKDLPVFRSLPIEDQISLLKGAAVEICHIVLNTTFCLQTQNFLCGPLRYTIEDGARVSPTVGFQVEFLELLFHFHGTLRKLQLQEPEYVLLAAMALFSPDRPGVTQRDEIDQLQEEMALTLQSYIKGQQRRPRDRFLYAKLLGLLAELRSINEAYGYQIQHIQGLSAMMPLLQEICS
Procedure, shortened: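 HepG2 cells stably carrying hCAR and a CYP2B6-2.2kb luciferase reporter were exposed to compounds plus 50 nM CITCO for 24hr at 37C. CAR activity was read by ONE-Glo luminescence, with viability measured first by CellTiter-Fluor.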

[22] = biological target: Nuclear receptor subfamily 1 group I member 3 (Homo sapiens) (UniProt Q14994); test: qHTS for Constitutive Androstane Receptor (CAR) Agonist screened against the NCATS CANVASS Library (AID 1347373)
Procedure, shortened: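 HepG2-hCAR-CYP2B6 cells, 2500/well, attached 4hr; cpd + PK11195 1.5uM final; 24hr 37C 5% CO2. CellTiter-Fluor viability read, then ONE-Glo luminescence for CAR activation.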

[23] = DH5-alpha competent E. coli microbial cell viability qHTS against the NCATS CANVASS Library (AID 1347377); conditions: outcome: at 46.1 µM (top of the series)
Procedure, shortened: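 qHTS, 11-pt; E. coli DH5-alpha, 0.2 OD; o/n 37C/5% CO2; BacTiter-Glo, 20 min RT; luminescence.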

[24] = qHTS for H2AX Agonists against the NCATS CANVASS Library (AID 1347378)
Procedure, shortened: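 Following overnight seeding, CHO-K1 cells are incubated with a concentration series of compound for 3 hr at 37C (final DMSO 0.76%). Cells are then lysed, detection antibodies added, and emission ratio 665/620 nm recorded after 24 hr at room temperature.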

[25] = qHTS for Inflammasome Signaling Inhibitors: IL-1-beta AlphaLISA screen against the NCATS CANVASS Library (AID 1347379)
Procedure, shortened: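 THP-1 cells pretreated 1 hr with compound (up to 57.5 uM final), then stimulated with LPS (250 ng/mL final) and ATP (1.25 mM final). Secreted IL-1B measured by AlphaLISA after 16 hr; glyburide as positive control.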

[26] = Inflammasome Signaling qHTS Counterscreen: IL-1-beta AlphaLISA counterscreen against the NCATS CANVASS Library (AID 1347381)
Procedure, shortened: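 Cell-free interference check: compounds added to medium spiked with 4 pg purified IL-1β. Anti-IL-1β acceptor beads (6 ug/mL) with 0.6 nM biotinylated antibody added for 1 h at RT, then streptavidin donor beads (24 ug/mL) for 30 min in the dark. AlphaLISA read at 680/615 nm.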

[27] = Cytotoxicity qHTS for assessment of Hepg2 cells membrane integrity screened against the NCATS CANVASS Library (AID 1347387)
Procedure, shortened: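 qHTS, 11-pt conc. series, 0.59 nM - 46 uM final; HepG2 2000 cells/well, overnight attachment; 5 hr compound exposure 37C/5% CO2; CytoTox-ONE, 10 min RT; fluorescence ex560/em590 = LDH from damaged membranes.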

[28] = qHTS for Activators of p53 Stress Response Pathway screened against the NCATS CANVASS Library (AID 1347388)
Procedure, shortened: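 p53RE-bla HCT-116 cells (4000/well) were plated 5 h at 37C, exposed to compounds for 16 h at 37C over an 11-point concentration series, then loaded with CCF4 for 2 h at room temperature; 460/530 nm emission ratio read.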

[29] = qHTS assay for small molecule disruptors of mitochondrial membrane potential screened against the NCATS CANVASS Library (AID 1347389)
Procedure, shortened: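 HepG2, 2,000 cells/well, attached overnight; compound 1 hr, 37C, 5% CO2; Mito-MPS dye 30 min, 37C; fluorescence 535 nm (monomer) and 590 nm (aggregate); decreased 590/535 ratio = depolarization.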

[30] = Secretion counterscreen for inhibitors of the SERCaMP assay screened against the NCATS CANVASS Library (AID 1347390)
Procedure, shortened: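 Counterscreen identifying compounds that disrupt secretion, using SH-SY5Y cells with a constitutively secreted Gaussia luciferase reporter. A 20 h compound exposure (top 77 uM) precedes luminescent detection with coelenterazine.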

[31] = qHTS for activators of dead-cell proteases activity screened against the NCATS CANVASS Library (AID 1347392)
Procedure, shortened: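 HepG2 cells (2000/well) attached 18 h at 37C, then exposed 5 h to compounds (11-point qHTS). Dead-cell protease activity read as luminescence from cell-impermeant AAF-aminoluciferin substrate after 15 min at room temperature.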

[32] = qHTS for inhibitors of Wild type Zika virus screened against the NCATS CANVASS Library (AID 1347396)
Procedure, shortened: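 Using ATP-based luminescence (CellTiter Glo), this screen scores rescue of Vero 766 cells from wild-type Zika killing at 72 h post-infection. Compounds are tested in a concentration series.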

[33] = Viability qHTS for inhibitors of the SERCaMP assay screened against the NCATS CANVASS Library (AID 1347400)
Procedure, shortened: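 SH-SY5Y SERCaMP MJH297 cells, 1000/well; 4 h settle, 37C/5% CO2; pin-transferred cpds; 48 h; CellTiter-Glo lum. Pos ctrl bortezomib 0.0001 - 4.6 uM.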

[34] = Redox Reaction Profiling qHTS: Assay Interference Panel against the NCATS CANVASS Library (AID 1347401)
Procedure, shortened: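 Resazurin (5 uM) conversion to resorufin measured with 200 uM DTT in 50 mM HEPES pH 7.3, 50 mM NaCl. Compounds tested in 11-point qHTS series. Fluorescence (ex 525/em 598 nm) read before and after 15 min dark incubation.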

[35] = qHTS for inhibitors of Rabies Virus screened against the NCATS CANVASS Library (AID 1347402; calls by dose curve)

Structure (SMILES): CC=C1CN(C=O)[C@H]2C[C@@H]1[C@@H](C(=O)OC)[C@@]13CCOC21Nc1ccccc13 (stereo not given in full)
- Potency [1]: 44 µM (active)
- Potency [2]: inactive
- Potency [3]: inactive
- Potency [4]: inactive
- Potency [5]: inactive
- Potency [6]: inactive
- Potency [7]: inactive
- Potency [8]: inactive
- Potency [9]: inactive
- Potency [10]: inactive
- outcome [11]: inactive
- Potency [12]: inactive
- Potency [13]: inactive
- outcome [14]: inactive
- outcome [15]: inactive
- Potency [16]: inactive
- Potency [17]: inactive
- Potency [18]: inactive
- Potency [19]: inactive
- Potency [20]: inactive
- Potency [21]: inactive
- outcome [22]: inactive
- outcome [23]: inactive
- Potency [24]: inactive
- Potency [25]: inactive
- outcome [26]: inactive
- outcome [27]: inactive
- Potency [28]: inactive
- Potency [29]: inactive
- Potency [30]: inactive
- Potency [31]: inactive
- Potency [32]: inactive
- Potency [33]: inactive
- Potency [34]: inactive
- outcome [35]: inactive
